# Source: PubChem BioAssay (Tox21)
# Inconclusive results are not listed. Entries that show only a call come without a potency. A number with no mark means an inactive call. Calls of active or inactive are those of the source. Unless noted, the call rests on the fitted dose curve; in most records, active means well fitted curve in the direction sought with a large enough effect in the repeat runs; inconclusive means weak or mixed curves; inactive means no such curve, though single readings can be large; an effect the other way counts as inactive or inconclusive.
# How the values were obtained:
# [1] = qHTS assay to identify aromatase inhibitors - cell viability counter screen (AID 743084);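 further: cells stimulated with testosterone during compound exposure; nearly all actives have a fitted effect of over 55% in size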
# [2] = target: Aryl hydrocarbon receptor (Homo sapiens) (UniProt P35869); assay: qHTS assay to identify small molecule that activate the aryl hydrocarbon receptor (AhR) signaling pathway (AID 743085); further: nearly all actives have a fitted effect of over 15% in size; further: potency means the concentration at half of the fitted maximal effect;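 on activation: HG2L7.5c1 human HepG2 liver cells with stably integrated DRE-driven firefly reporter; series mostly up to about 70 µM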
# Summary of the method: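 24 h compound exposure, 37C, HepG2-derived HG2L7.5c1 cells with DRE-responsive luciferase. Readouts: fluorescence viability, then luminescence at room temperature after 30 min.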
# [3] = qHTS assay to identify small molecule that activate the aryl hydrocarbon receptor (AhR) signaling pathway - cell viability counter screen (AID 743086);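 further: HepG2 liver cells carrying the AhR DRE luciferase reporter; series mostly up to about 70 µM; nearly all actives have a fitted effect of over 45% in size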
# Summary of the method: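 HepG2-AhR-luc (HG2L7.5c1) cells, 4000/well, treated 24 h at 37 C with compound; viability measured as CellTiter-Fluor fluorescence after 30 min in the same wells as the luciferase read.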
# [4] = target: Peroxisome proliferator-activated receptor gamma (Homo sapiens) (UniProt P37231); assay: qHTS assay to identify small molecule agonists of the peroxisome proliferator-activated receptor gamma (PPARg) signaling pathway (AID 743094; active means well fitted activation curve with a large enough effect in the signal ratio in the repeat runs, not every such curve was filed as active; the % refers to the signal ratio)
# Summary of the method: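 Cell-based bla reporter, HEK293H background, PPARg-driven UAS. Pre-incubation 5 h, 37C, 5% CO2. Compound 17 h, 37C. Substrate 1 h RT; fluorescence.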
# [5] = qHTS assay to identify small molecule antagonists of the peroxisome proliferator-activated receptor gamma (PPARg) signaling pathway - cell viability counter screen (AID 743194); further: nearly all actives have a fitted effect of over 55% in size
# Summary of the method: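 Cytotoxicity counter screen in PPARg-bla HEK293H cells, same wells as reporter assay. Compounds plus 50 nM rosiglitazone (final) for 17 h at 37 C, then viability read by CellTiter-Glo luminescence.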
# [6] = qHTS assay for small molecule agonists of the antioxidant response element (ARE) signaling pathway - cell viability counter screen (AID 743203; calls by dose curve; further: nearly all actives have a fitted effect of over 55% in size)
# Summary of the method: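 Measured in the same wells as the beta-lactamase ARE reporter, this read-out is CellTiter-Glo luminescence from HepG2 ARE-bla cells given compounds for 16 hrs.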
# [7] = qHTS assay for small molecule activators of the heat shock response signaling pathway - cell viability counter screen (AID 743209); further: nearly all actives have a fitted effect of over 50% in size
# Summary of the method: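 Same-well multiplex: after 2.5 h room-temperature incubation with LiveBLAzer B/G substrate and fluorescence reading, CellTiter-Glo reagent was added to HSE-bla HeLa cells that had received compound for 5 h at 37 C; luminescence read after 30 min.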
# [8] = qHTS assay for small molecule activators of the heat shock response signaling pathway (AID 743210; active means well fitted activation curve with a large enough effect in the signal ratio in the repeat runs, with a control signal flat, not every such curve was filed as active; the % refers to the signal ratio;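 further: HeLa cells with beta-lactamase reporter driven by heat shock elements; series mostly up to about 63 µM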)
# Summary of the method: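 Beta-lactamase reporter read-out: FRET substrate fluorescence after 2.5 h at RT, following 5 h compound treatment at 37 C of HeLa cells carrying HSE-driven bla reporter; quantitative HTS format.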
# [9] = qHTS assay to identify small molecule agonists of the peroxisome proliferator-activated receptor delta (PPARd) signaling pathway - cell viability counter screen (AID 743211); further: nearly all actives have a fitted effect of over 55% in size
# Summary of the method: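 Luminescent ATP viability assay (CellTiter-Glo, 30 min RT) in UAS-bla HEK293H cells carrying the PPAR delta reporter construct, 3000 cells/well, after a 17 h compound treatment at 37 C.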
# [10] = target: Peroxisome proliferator-activated receptor delta (Homo sapiens) (UniProt Q03181); assay: qHTS assay to identify small molecule agonists of the peroxisome proliferator-activated receptor delta (PPARd) signaling pathway (AID 743212; calls by dose curve)
# Summary of the method: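 Read-out: beta-lactamase FRET fluorescence after 2 h room-temperature incubation with LiveBLAzer B/G substrate. Cells were HEK293H carrying a UAS-bla reporter for PPARd, treated at 37 C with DMSO-dissolved compounds.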
# [11] = qHTS assay to identify small molecule antagonists of the peroxisome proliferator-activated receptor delta (PPARd) signaling pathway - cell viability counter screen (AID 743213); further: nearly all actives have a fitted effect of over 50% in size
# Summary of the method: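 HEK293H cells with the PPARd UAS-bla reporter, co-treated 17 h at 37 C with compounds and L165041 (300 nM final), were lysed with CellTiter-Glo. Luminescence indicated viable cell content.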
# [12] = target: Peroxisome proliferator-activated receptor delta (Homo sapiens) (UniProt Q03181); assay: qHTS assay to identify small molecule antagonists of the peroxisome proliferator-activated receptor delta (PPARd) signaling pathway (AID 743215; active means well fitted inhibition curve with a large enough effect in the signal ratio in the repeat runs, not every such curve was filed as active; the % refers to the signal ratio;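 further: cells stimulated with agonist L165041 at 300 nM final during compound exposure; series mostly up to about 62 µM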)
# Summary of the method: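 Fluorescence from cleaved LiveBLAzer B/G FRET substrate (2 h, room temperature) reports PPARd-driven beta-lactamase in HEK293H UAS-bla cells. Cells had been treated 17 h at 37 C with compound plus 300 nM final L165041.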
# [13] = qHTS assay to identify small molecule agonists of the farnesoid-X-receptor (FXR) signaling pathway - cell viability counter screen (AID 743218); further: nearly all actives have a fitted effect of over 45% in size
# Summary of the method: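 Readout: CellTiter-Glo luminescence, 30 min RT, multiplexed after the FXR-bla FRET reading. HEK 293T FXR-UAS-bla cells received compound 5 h post-plating and were incubated 16 h at 37 C.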
# [14] = qHTS assay to identify small molecule antagonists of the farnesoid-X-receptor (FXR) signaling pathway - cell viability counter screen (AID 743221; active means well fitted cell-killing curve with a large enough effect in the repeat runs, not every such curve was filed as active; further: nearly all actives have a fitted effect of over 50% in size)
# Summary of the method: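 In GeneBLAzer FXR-UAS-bla HEK 293T cells stimulated with 50 uM chenodeoxycholic acid (final), compounds acted for 16 h at 37 C. Viability was assessed afterwards by CellTiter-Glo luminescence.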
# [15] = target: Vitamin D3 receptor (Homo sapiens) (UniProt P11473); assay: qHTS assay to identify small molecule agonists of the vitamin D receptor (VDR) signaling pathway (AID 743222; calls by dose curve)
# Summary of the method: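 Following 4 h attachment at 37C, VDR-bla cells (2,000 per well) received DMSO-dissolved compounds or controls. After 16 h incubation, LiveBLAzer B/G FRET substrate was added and fluorescence read 2 h later at room temperature.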
# [16] = target: Vitamin D3 receptor (Homo sapiens) (UniProt P11473); assay: qHTS assay to identify small molecule antagonists of the vitamin D receptor (VDR) signaling pathway (AID 743223; active means well fitted inhibition curve with a large enough effect in the signal ratio in the repeat runs, not every such curve was filed as active; the % refers to the signal ratio)
# Summary of the method: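 Agonist 1alpha,25-dihydroxyvitamin D3 (3 nM in well) was added with each compound to VDR-bla cells preincubated 4 h. Cells stood 16 h at 37C, then FRET substrate 2 h at room temperature; fluorescence intensity recorded.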
# [17] = qHTS assay for small molecule agonists of the antioxidant response element (ARE) signaling pathway (AID 743202; active means well fitted activation curve with a large enough effect in the signal ratio in the repeat runs, not every such curve was filed as active; the % refers to the signal ratio)
# Summary of the method: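 HepG2 ARE-bla reporter line, 2,000 cells/well; 5 h preincubation 37 C/5% CO2; compound (DMSO) 16 h 37 C; B/G FRET substrate 2 h RT; fluorescence intensity.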
# [18] = target: Bile acid receptor (Homo sapiens) (UniProt Q96RI1); assay: qHTS assay to identify small molecule antagonists of the farnesoid-X-receptor (FXR) signaling pathway (AID 743217; active means well fitted inhibition curve with a large enough effect in the signal ratio in the repeat runs, not every such curve was filed as active; the % refers to the signal ratio)
# Summary of the method: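 FRET fluorescence after 2 h room-temperature LiveBLAzer loading gives the readout. Prior step: FXR-bla HEK 293T cells, seeded and incubated 5 h, received test compounds plus 50 uM final CDCA for 16 h at 37 °C.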
# [19] = target: Peroxisome proliferator-activated receptor gamma (Homo sapiens) (UniProt P37231); assay: qHTS assay to identify small molecule antagonists of the peroxisome proliferator-activated receptor gamma (PPARg) signaling pathway (AID 743191; calls by dose curve; further: series mostly up to about 63 µM; nearly all actives have a fitted effect of over 30% in size)
# Summary of the method: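 GeneBLAzer PPARg UAS-bla HEK293H cells, 5 h post-plating, exposed to compounds 17 h at 37C. LiveBLAzer B/G FRET substrate added for 1 h at room temperature; beta-lactamase reporter read by fluorescence intensity.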
# [20] = target: Bile acid receptor (Homo sapiens) (UniProt Q96RI1); assay: qHTS assay to identify small molecule agonists of the farnesoid-X-receptor (FXR) signaling pathway (AID 743220; active means well fitted activation curve with a large enough effect in the signal ratio in the repeat runs, not every such curve was filed as active; the % refers to the signal ratio)
# Summary of the method: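 FXR-UAS-bla HEK 293T cells carrying a UAS-driven beta-lactamase reporter were plated for 5 h at 37C/5% CO2, then exposed to DMSO-dissolved Tox21 10K compounds for 16 h at 37C. A LiveBLAzer B/G FRET substrate was loaded for 2 h at room temperature before fluorescence reading.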
# Bile acid receptor (Homo sapiens), sequence (Q96RI1 whole entry, looked up): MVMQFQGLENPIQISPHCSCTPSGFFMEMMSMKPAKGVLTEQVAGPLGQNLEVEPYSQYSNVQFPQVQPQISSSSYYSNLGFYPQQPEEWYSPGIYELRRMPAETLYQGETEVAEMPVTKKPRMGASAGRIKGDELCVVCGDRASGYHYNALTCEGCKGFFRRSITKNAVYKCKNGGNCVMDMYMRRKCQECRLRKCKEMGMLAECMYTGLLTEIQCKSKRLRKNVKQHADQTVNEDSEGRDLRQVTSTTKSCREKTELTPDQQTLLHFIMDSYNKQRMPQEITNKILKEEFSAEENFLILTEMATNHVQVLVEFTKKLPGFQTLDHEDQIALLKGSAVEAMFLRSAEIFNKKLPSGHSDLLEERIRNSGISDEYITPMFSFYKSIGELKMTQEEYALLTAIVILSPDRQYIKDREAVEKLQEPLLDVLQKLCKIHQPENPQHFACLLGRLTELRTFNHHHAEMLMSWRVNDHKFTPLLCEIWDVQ
# Peroxisome proliferator-activated receptor delta (Homo sapiens), sequence (Q03181 whole entry, looked up): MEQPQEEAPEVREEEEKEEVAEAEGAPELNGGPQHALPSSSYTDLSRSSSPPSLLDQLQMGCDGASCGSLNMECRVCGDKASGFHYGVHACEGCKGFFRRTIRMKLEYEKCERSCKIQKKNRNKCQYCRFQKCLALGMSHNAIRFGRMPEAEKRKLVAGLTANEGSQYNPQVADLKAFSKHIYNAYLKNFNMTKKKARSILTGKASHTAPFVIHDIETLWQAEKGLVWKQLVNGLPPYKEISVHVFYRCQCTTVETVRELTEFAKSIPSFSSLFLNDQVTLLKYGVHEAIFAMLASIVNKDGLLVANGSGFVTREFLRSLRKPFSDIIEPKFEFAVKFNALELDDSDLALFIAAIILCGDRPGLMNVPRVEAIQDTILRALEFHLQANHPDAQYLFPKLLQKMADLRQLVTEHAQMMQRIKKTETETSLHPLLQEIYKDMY
# Aryl hydrocarbon receptor (Homo sapiens), sequence (P35869 whole entry, looked up): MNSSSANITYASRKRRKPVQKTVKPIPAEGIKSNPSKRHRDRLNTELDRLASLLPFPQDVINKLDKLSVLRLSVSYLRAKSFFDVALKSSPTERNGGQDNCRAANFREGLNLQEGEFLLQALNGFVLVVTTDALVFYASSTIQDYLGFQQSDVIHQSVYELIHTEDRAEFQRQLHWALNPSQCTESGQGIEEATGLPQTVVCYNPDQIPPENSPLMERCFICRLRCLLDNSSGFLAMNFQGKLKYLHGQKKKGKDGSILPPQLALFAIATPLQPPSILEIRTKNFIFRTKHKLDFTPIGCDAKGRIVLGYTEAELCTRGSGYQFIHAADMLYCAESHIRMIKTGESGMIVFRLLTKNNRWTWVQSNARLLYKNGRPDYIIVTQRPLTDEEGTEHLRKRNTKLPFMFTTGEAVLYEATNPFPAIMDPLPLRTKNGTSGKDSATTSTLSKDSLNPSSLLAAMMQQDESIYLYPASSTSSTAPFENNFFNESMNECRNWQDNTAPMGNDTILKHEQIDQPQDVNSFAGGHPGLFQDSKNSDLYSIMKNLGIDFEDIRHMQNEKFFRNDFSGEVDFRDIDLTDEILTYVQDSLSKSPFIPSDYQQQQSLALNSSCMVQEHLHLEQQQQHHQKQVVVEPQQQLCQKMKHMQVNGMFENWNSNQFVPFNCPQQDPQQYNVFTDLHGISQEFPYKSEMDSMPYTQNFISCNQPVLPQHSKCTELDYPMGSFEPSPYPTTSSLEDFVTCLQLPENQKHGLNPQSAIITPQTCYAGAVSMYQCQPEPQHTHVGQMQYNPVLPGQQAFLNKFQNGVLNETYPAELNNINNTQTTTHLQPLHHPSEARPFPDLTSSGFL
# Vitamin D3 receptor (Homo sapiens), sequence (P11473 whole entry, looked up): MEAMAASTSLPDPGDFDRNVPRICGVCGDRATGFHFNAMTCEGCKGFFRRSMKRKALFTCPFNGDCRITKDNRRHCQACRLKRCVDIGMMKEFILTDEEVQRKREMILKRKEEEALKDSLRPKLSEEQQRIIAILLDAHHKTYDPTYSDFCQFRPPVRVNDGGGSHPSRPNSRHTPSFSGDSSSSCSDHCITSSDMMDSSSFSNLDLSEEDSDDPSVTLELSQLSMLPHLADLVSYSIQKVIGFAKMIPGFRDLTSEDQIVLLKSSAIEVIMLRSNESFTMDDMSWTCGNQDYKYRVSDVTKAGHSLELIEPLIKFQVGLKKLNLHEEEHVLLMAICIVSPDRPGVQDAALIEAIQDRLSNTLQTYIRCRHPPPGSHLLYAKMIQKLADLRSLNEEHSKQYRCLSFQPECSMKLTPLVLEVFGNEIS
# Peroxisome proliferator-activated receptor gamma (Homo sapiens), sequence (P37231 whole entry, looked up): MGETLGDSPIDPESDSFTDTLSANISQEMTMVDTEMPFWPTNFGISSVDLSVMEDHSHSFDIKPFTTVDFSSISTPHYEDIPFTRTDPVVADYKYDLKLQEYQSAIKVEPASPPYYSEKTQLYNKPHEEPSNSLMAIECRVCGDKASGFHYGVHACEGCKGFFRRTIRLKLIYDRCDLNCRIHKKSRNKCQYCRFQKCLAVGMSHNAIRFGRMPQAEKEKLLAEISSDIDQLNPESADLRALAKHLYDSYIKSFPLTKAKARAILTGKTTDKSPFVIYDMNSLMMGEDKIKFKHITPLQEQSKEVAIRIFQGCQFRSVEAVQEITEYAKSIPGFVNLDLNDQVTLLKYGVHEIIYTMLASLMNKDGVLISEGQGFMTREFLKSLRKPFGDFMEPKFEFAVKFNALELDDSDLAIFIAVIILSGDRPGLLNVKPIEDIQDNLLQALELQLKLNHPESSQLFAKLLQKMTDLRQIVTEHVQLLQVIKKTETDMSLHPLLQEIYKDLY
Structure (SMILES),Potency [1],Potency [2],Potency [3],outcome [4],outcome [5],outcome [6],outcome [7],outcome [8],outcome [9],outcome [10],outcome [11],outcome [12],Potency [13],outcome [14],outcome [15],outcome [16],Potency [17],outcome [18],Potency [19],outcome [20]
CO[Si](CCCCl)(OC)OC,inactive,inactive,inactive,inactive,inactive,inactive,inactive,inactive,inactive,inactive,inactive,inactive,inactive,inactive,inactive,inactive,,,,
Nc1cc(Cl)cc(S(=O)(=O)O)c1O,inactive,inactive,inactive,inactive,inactive,inactive,inactive,inactive,inactive,,inactive,,inactive,inactive,,inactive,,,,
O=C(c1ccc2c(c1)C(=O)OC2=O)c1ccc2c(c1)C(=O)OC2=O,inactive,inactive,inactive,inactive,,inactive,inactive,,inactive,inactive,inactive,inactive,inactive,inactive,inactive,,inactive,inactive,,
O=C(Oc1ccccc1C(=O)O)c1ccccc1O,inactive,inactive,,inactive,inactive,inactive,inactive,inactive,inactive,,inactive,,inactive,inactive,inactive,inactive,inactive,inactive,inactive,inactive
CCN(CCO)c1cccc(C)c1,inactive,inactive,,inactive,inactive,inactive,inactive,inactive,inactive,inactive,inactive,inactive,inactive,inactive,,,inactive,inactive,inactive,inactive
Cc1ccc(S(=O)(=O)NC(=O)NC2CCCCCCC2)cc1,inactive,inactive,inactive,,inactive,inactive,inactive,inactive,inactive,,,,inactive,inactive,inactive,inactive,inactive,,,
CCN(Cc1cccc(S(=O)(=O)O)c1)c1ccccc1,inactive,inactive,,inactive,inactive,inactive,inactive,inactive,inactive,,,,inactive,inactive,inactive,inactive,inactive,inactive,,
O=C(COCCOCCOCC(=O)Nc1c(I)cc(I)c(C(=O)O)c1I)Nc1c(I)cc(I)c(C(=O)O)c1I,inactive,,inactive,inactive,inactive,inactive,inactive,,inactive,inactive,,inactive,inactive,inactive,,,inactive,,inactive,
Cc1ccc2c(c1)c1c3n2CCNC3CCC1 (centres undefined),inactive,10.6 µM (active),,,,inactive,inactive,,inactive,,,,inactive,inactive,,inactive,inactive,inactive,,inactive
CC(C)COC(=O)COc1ccc(Cl)cc1Cl,inactive,inactive,,inactive,,inactive,inactive,inactive,inactive,inactive,inactive,inactive,inactive,inactive,inactive,inactive,inactive,inactive,,inactive
CCCCCCCCCCCCOC(C)=O,inactive,,inactive,inactive,inactive,inactive,inactive,inactive,inactive,inactive,inactive,inactive,inactive,inactive,,inactive,inactive,,inactive,
Cc1oc(=O)oc1CN1CCN(c2cc3c(cc2F)c(=O)c(C(=O)O)c2n3C(C)S2)CC1 (centres undefined),inactive,inactive,,inactive,inactive,,inactive,,inactive,inactive,,inactive,inactive,inactive,,inactive,,,inactive,
CCCCCCCCCCCCCC(=O)OC,inactive,,inactive,inactive,inactive,inactive,inactive,inactive,inactive,inactive,inactive,inactive,inactive,inactive,,,inactive,,inactive,
